Experimental findings from PubChem BioAssay (NCATS) are described below.

Results filed as inconclusive are left out. A number with no mark means an inactive call. Activity calls are given as the source filed them. The call rests on the fitted dose curve.
On the % scale 0 is the no-effect control and ±100 the full control effect; potency means the concentration at half of the fitted maximal effect.

The experiment can be described thus: Cytotoxicity counterscreen for inhibitors of SARS-CoV-2 cell entry (AID 1645845). Further: nearly all actives have a fitted effect of over 50% in size. To be noted: cell viability (SARS-CoV-2 entry assay cells); series mostly up to 57.1 µM; activity change, negative = cytotoxicity: at the top concentration. An excerpt: Assay Provider: Wei Zheng, Ph.D.
National Center for Advancing Translational Sciences, National Institute of Health, Rockville, MD.
SARS-CoV-2 spike protein, within the viral envelope, mediates viral attachment and infection of host cells. The SARS-CoV-2 spike protein specifically binds to the host receptor ACE2 (Angiotensin-converting enzyme 2). This interaction promotes endocytosis of the viral particle, additional events lead to viral-host cell membrane fusion and release of the viral contents, allowing viral replication.
While SARS-CoV-2 requires BSL-3 facilities for live virus work, pseudo-typed partices (PP) that incorporate SARS-CoV-2 spike proteins without replication elements could facilitate studies on viral entry mechanisms in a BSL-2 setting. This PP cell entry assay could also enable screening of small molecule compound libraries in BSL-2 setting to identify inhibitors of SARS-CoV-2 cell entry. To eliminate false positive compounds, ATP content cytotoxicity assay was screened in the same cell line.
SEQUENCE No. (e.g., 1, 2, 3, etc.); […] (e.g., Cells, Incubation, Reagent, etc.); VALUE and DESCRIPTION.
1. Cells. Seed 1500 HEK293-ACE2 cells (Expi293F with stable expression of human ACE2) in 2 uL/well media (DMEM, 10% FBS, 1x L-glutamine, 1x Pen/Strep, 1 ug/ml puromycin) in white 1536-well assay plates (Greiner #782073).
2. Incubation. Incubate at 37 C with 5% CO2 overnight (~16 h).
3. Compounds. Dispense 23 nL/well compounds in DMSO via pin transfer.
4. Incubation. Incubate for 1 h at 37C 5% CO2.
5. Reagent. Dispense 2 uL/well of media (DMEM, 10% FBS, 1x L-glutamine, 1x Pen/Strep, 1 ug/ml puromycin).
6. Incubation. Incubate at for 48h at 37C 5% CO2
7. Reagent. Dispense 4 uL/well of ATPLite 1step luminescence assay reagent (PerkinElmer #6016739).
8. Incubation. Incubate for 15 min at room temperature.
9. Detection. Read luminescence signal (Viewlux plate reader, PerkinElmer). Data was normalized with wells containing cells as 100%, and wells without cells (media only control) as 0%.
For orientation: A counterscreen serves to expose hits that act by an unwanted route or on another target.
On to `COc1cc(Nc2ncc(F)c(Nc3ccc4c(n3)NC(=O)C(C)(C)O4)n2)cc(OC)c1OC`, for which the “activity change, negative = cytotoxicity” value is 1.68%.

On to `Clc1ccc(C(c2ccc(Cl)cc2)n2cc[n+](CC(OCc3ccc(Cl)cc3Cl)c3ccc(Cl)cc3Cl)c2)cc1` (stereo not given), for which the Potency is 31.6 µM (active).

Turning to `CC(C)c1ccc2c(c1)c(SC(C)(C)C)c(CC(C)(C)C(=O)O)n2Cc1ccc(Cl)cc1`, the “activity change, negative = cytotoxicity” value was 4.37%.

On to `CCc1c(C(=O)C(N)=O)c2c(OCC(=O)O)cccc2n1Cc1ccccc1`, for which the compound was called inactive.

Turning to `COCCNCCCn1c(C(=O)CF)c(-c2ccc(C)cc2)c2c(N)ncnc21`, the compound was called inactive.

Turning to `O=C(Nc1ccc(OC(F)(F)F)cc1)c1sccc1NCc1ccnc2ccccc12`, the “activity change, negative = cytotoxicity” value was -28%.

`CCOc1ccn(-c2ccc(F)cc2)c(=O)c1C(=O)Nc1ccc(Oc2ccnc(N)c2Cl)c(F)c1`: the “activity change, negative = cytotoxicity” value was 2.71%.

For the compound `C[C@](O)(COc1ccc(C#N)cc1)C(=O)Nc1ccc(C#N)c(C(F)(F)F)c1`, the “activity change, negative = cytotoxicity” value is -21%.

Regarding `Cn1cc(-c2ccc3nnc(Sc4ccc5ncccc5c4)n3n2)cn1`, the “activity change, negative = cytotoxicity” value is 3.97%.

`Cc1ccccc1N=Nc1ccc(N=Nc2c(O)ccc3ccccc23)c(C)c1`: the outcome was inactive.

As for `CCCOC(=O)c1ccc(O)cc1`, the “activity change, negative = cytotoxicity” value was -1.89%.

Take `CC(C)c1ccccc1Cc1cc(C(=O)Nc2ccc(S(=O)(=O)c3ccccc3C(C)(C)C)cc2)c(O)c(O)c1O`: the “activity change, negative = cytotoxicity” value was -2.29%.

For the compound `COC(=O)c1ccc2c(C(=Nc3ccc(N(C)C(=O)CN4CCN(C)CC4)cc3)c3ccccc3)c(O)[nH]c2c1`, the result was inactive.

For the compound `O=C(O)c1ccccn1`, the “activity change, negative = cytotoxicity” value is 4.96%.

Take `CCC(C)(Oc1ccc(C2(c3ccc(OC(C)(CC)C(=O)O)cc3)CCCCC2)cc1)C(=O)O` (stereo not given): the Potency entry is “inactive”.

With `COC(=O)[C@@H](N)CCCN=C(N)N[N+](=O)[O-]`, the result was inactive.

On to `Nc1ccccc1NC(=O)c1ccc(CNC(=O)OCc2cccnc2)cc1`, for which the “activity change, negative = cytotoxicity” value was -28%.

For the compound `C=CC(=O)Nc1cc2c(Nc3ccc(F)c(Cl)c3)ncnc2cc1C#CC(C)(C)N1CCN(C)CC1`, the Potency is 25.1 µM (active).

Take `CC(C)(O)C(=O)Nc1ccc([N+](=O)[O-])c(C(F)(F)F)c1`: the “activity change, negative = cytotoxicity” value was -26.8%.

Consider `CCN(CC)CCn1c(=O)c(Cc2ccc(OC)cc2)nc2ccccc21`, for which the compound was classed as inactive.

For the compound `NC(=O)C1CCCc2c1[nH]c1ccc(Cl)cc21` (stereo not given), the outcome was inactive.

On to `O=C1C=CC[C@@H]2[C@H]3CCCN4CCC[C@@H](CN12)[C@@H]34`, for which the “activity change, negative = cytotoxicity” value was -9.35%.

As for `Cc1ccccc1-n1c(Cn2ncc3c(N)ncnc32)nc2cccc(C)c2c1=O`, the result was inactive.

As to `CC(C)(C)c1cc(C(=O)O)c(NC(=O)Nc2ccc3[nH]ncc3c2)s1`, the compound was called inactive.

Turning to `O=C(Nc1cc(Cl)cc2c1[nH]c1cnccc12)c1cccnc1`, the “activity change, negative = cytotoxicity” value is 2.68% [at 27.1 µM].

On to `Cc1cc(Nc2nc(N[C@@H](C)c3ncc(F)cn3)ncc2Cl)n[nH]1`, for which the “activity change, negative = cytotoxicity” value is -17.9%.

Regarding `O=C(O)COc1ccccc1`, the call was inactive.

`C=CCNC(N)=S`: the result was inactive.

In the case of `O=C(O)CC(O)C(=O)O` (stereo not given), the compound was classed as inactive.

`CC(=O)N[C@@H](CCC(N)=O)C(=O)O`: the result was inactive.

On to `CN1CCN(c2ccc([N+](=O)[O-])c3no[n+]([O-])c23)CC1`, for which the “activity change, negative = cytotoxicity” value was 2.66%.

On to `NC(=O)c1ccc(N(C(N)=O)c2c(F)cccc2F)nc1-c1ccc(F)cc1F`, for which the “activity change, negative = cytotoxicity” value is 4.12%.

For `Cc1n[nH]c(C)c1Cc1sc2c(c1C(=O)N1C[C@H](O)CO1)c(=O)n(C)c(=O)n2CC(C)C`, the “activity change, negative = cytotoxicity” value is -7.21%.

Take `C[N+](C)(C)CC(=O)O`: the Potency result is “inactive”.

As to `CC(C)(N)C(=O)N[C@H](COCc1ccccc1)C(=O)N1CCC2(CC1)CN(S(C)(=O)=O)c1ccccc12`, the “activity change, negative = cytotoxicity” value is 3.5%.

With `O=c1cccc2n1CC1CNC[C@H]2C1`, the “activity change, negative = cytotoxicity” value was 0.739%.

In the case of `CCCCOCCOc1nc(-c2ccc(C(=O)O)c(F)c2)sc1C`, the “activity change, negative = cytotoxicity” value is -1.28%.

For `COc1cccc2cc(-c3nc(C4CCC(C(=O)O)CC4)n4ncnc(N)c34)[nH]c12` (stereo not given), the “activity change, negative = cytotoxicity” value is -27.4%.

Consider `CC(=O)OCCN1C(=O)c2c(C)nc3ccc(S(=O)(=O)N4CCOCC4)cc3c2C1=O`, for which the “activity change, negative = cytotoxicity” value is 4.26%.

For `CC(C)(C)c1cc(C=C(C#N)C#N)cc(Br)c1O`, the outcome was inactive.
